These results are taken from paper PMC9838217, “Structure of SALL4 zinc finger domain reveals link between AT-rich DNA binding and Okihiro syndrome”.

Numbering of substitutions follows the chain as printed.

Assay [1] addresses T1, SALL4 ZFC4 R900W (HT-SELEX) (Mus musculus, UniProt Q8BX22 870-940, R900W).
T1 sequence: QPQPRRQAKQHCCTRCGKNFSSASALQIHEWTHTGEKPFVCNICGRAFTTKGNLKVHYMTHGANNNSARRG
Briefly: HT-SELEX; high values mean tight binding. Particulars: protein: recombinant; vector His6-GST; dsDNA, one strand shown. The gist of the method:
(§1)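 For each canonical k-mer, binding signal is the read fraction as fold change versus the initial random library. Data came from up to 6 triplicate cycles in which purified recombinant mouse SALL4 zinc finger cluster 4 (residues 870–940, 1 µg) was incubated 10 min at room temperature with library DNA (1.5 µg first cycle, 200 ng later) in 100 µl of 10 mM Tris–HCl pH 7.5, 50 mM NaCl, poly(dI-dC), DTT, followed by Ni2+ bead capture, PCR amplification, MiSeq sequencing and a 6-mer scan.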

For assay [2], the target named is T2, SALL4 ZFC4 G921D (HT-SELEX) (Mus musculus, UniProt Q8BX22 870-940, G921D).
T2 sequence: T1 sequence with W31R, G52D
Nature of the assay: HT-SELEX; high values mean tight binding. Particulars: protein: recombinant; vector His6-GST; dsDNA, one strand shown. A digest of the protocol: as §1

For the sequence CCGGGC, the binding signal in assay [1] amounted to 0.0594 ± 0.00905 fold-change vs cycle 0; in assay [2] it was 0.152 ± 0.0608 fold-change vs cycle 0.

For CACCGC, the binding signal was 0.132 ± 0.00669 fold-change vs cycle 0 in assay [1] and 0.239 ± 0.0797 fold-change vs cycle 0 in assay [2].

For the sequence AACCGC, the binding signal was 0.258 ± 0.0187 fold-change vs cycle 0 in assay [1] and 0.396 ± 0.0835 fold-change vs cycle 0 in assay [2].

On to AGCTCG, for which the binding signal is 0.347 ± 0.0155 fold-change vs cycle 0 in assay [1] and 0.487 ± 0.0527 fold-change vs cycle 0 in assay [2].

For the sequence CCAGGG, the binding signal in assay [1] is 0.305 ± 0.0286 fold-change vs cycle 0; in assay [2], 0.408 ± 0.0718 fold-change vs cycle 0.

With CTCGCA, the binding signal in assay [1] was determined as 0.319 ± 0.0197 fold-change vs cycle 0; in assay [2], 0.471 ± 0.0656 fold-change vs cycle 0.

In the case of CCGCGC, the binding signal is 0.0273 ± 0.00598 fold-change vs cycle 0 in assay [1] and 0.0941 ± 0.0469 fold-change vs cycle 0 in assay [2].

Turning to CCCCCG, the values for the binding signal in assay [1] and in assay [2] were 0.133 ± 0.00946 fold-change vs cycle 0 and 0.239 ± 0.0586 fold-change vs cycle 0, respectively.

As for CCGTCG, the binding signal in assay [1] is 0.147 ± 0.00952 fold-change vs cycle 0; in assay [2], 0.245 ± 0.0616 fold-change vs cycle 0.

As for GGGCTA, the binding signal in assay [1] is 0.35 ± 0.0254 fold-change vs cycle 0; in assay [2], 0.487 ± 0.0896 fold-change vs cycle 0.

Consider GAGCGA, for which the binding signal in assay [1] was found to be 0.326 ± 0.0151 fold-change vs cycle 0; in assay [2] it was 0.483 ± 0.0727 fold-change vs cycle 0.

On to CAGCCA, for which the binding signal was 0.309 ± 0.0234 fold-change vs cycle 0 in assay [1] and 0.442 ± 0.0984 fold-change vs cycle 0 in assay [2].

For the sequence CGAGCA, the binding signal in assay [1] was found to be 0.299 ± 0.00719 fold-change vs cycle 0; in assay [2] it was 0.447 ± 0.0658 fold-change vs cycle 0.

Turning to GACGAC, the binding signal in assay [1] was determined as 0.342 ± 0.0283 fold-change vs cycle 0; in assay [2] it was 0.474 ± 0.0702 fold-change vs cycle 0.

Turning to CGCCAG, the binding signal in assay [1] amounted to 0.103 ± 0.00325 fold-change vs cycle 0; in assay [2], 0.214 ± 0.0676 fold-change vs cycle 0.

As for GCGAGC, the binding signal in assay [1] stood at 0.103 ± 0.00798 fold-change vs cycle 0; in assay [2], 0.229 ± 0.0707 fold-change vs cycle 0.

On to CGACCC, for which the binding signal in assay [1] is 0.172 ± 0.00839 fold-change vs cycle 0; in assay [2] it was 0.317 ± 0.0852 fold-change vs cycle 0.

For the sequence CACCCC, the binding signal amounted to 0.309 ± 0.0175 fold-change vs cycle 0 in assay [1] and 0.407 ± 0.058 fold-change vs cycle 0 in assay [2].

With ACGGGG, the results for the binding signal in assay [1] and in assay [2] were 0.257 ± 0.00971 fold-change vs cycle 0 and 0.37 ± 0.0678 fold-change vs cycle 0, respectively.

Take GTCGAC: the binding signal in assay [1] worked out at 0.301 ± 0.0134 fold-change vs cycle 0; in assay [2] it was 0.452 ± 0.0612 fold-change vs cycle 0.

For CGCGAG, the figures for the binding signal in assay [1] and in assay [2] were 0.135 ± 0.0168 fold-change vs cycle 0 and 0.231 ± 0.0693 fold-change vs cycle 0, respectively.

As to AAGCGG, the binding signal in assay [1] turned out to be 0.29 ± 0.026 fold-change vs cycle 0; in assay [2], 0.396 ± 0.0731 fold-change vs cycle 0.

Regarding GCGCTA, the binding signal was 0.156 ± 0.0119 fold-change vs cycle 0 in assay [1] and 0.291 ± 0.093 fold-change vs cycle 0 in assay [2].

Take GCGCGA: the binding signal in assay [1] was 0.0544 ± 0.00435 fold-change vs cycle 0; in assay [2], 0.152 ± 0.0576 fold-change vs cycle 0.

As to GCCGGC, the binding signal in assay [1] turned out to be 0.0318 ± 0.0022 fold-change vs cycle 0; in assay [2], 0.112 ± 0.0697 fold-change vs cycle 0.

Take GTGCGA: the binding signal came out at 0.265 ± 0.00784 fold-change vs cycle 0 in assay [1] and 0.4 ± 0.0639 fold-change vs cycle 0 in assay [2].

CGCACC: the binding signal amounted to 0.132 ± 0.00899 fold-change vs cycle 0 in assay [1] and 0.24 ± 0.0749 fold-change vs cycle 0 in assay [2].

On to CAGGGG, for which the values for the binding signal in assay [1] and in assay [2] were 0.308 ± 0.0124 fold-change vs cycle 0 and 0.417 ± 0.0612 fold-change vs cycle 0, respectively.

Take CAGCCG: the binding signal in assay [1] stood at 0.115 ± 0.00217 fold-change vs cycle 0; in assay [2], 0.229 ± 0.0654 fold-change vs cycle 0.

Consider CGGGCA, for which the binding signal in assay [1] amounted to 0.116 ± 0.00794 fold-change vs cycle 0; in assay [2], 0.223 ± 0.0617 fold-change vs cycle 0.

AGGCGA: the binding signal in assay [1] stood at 0.276 ± 0.00793 fold-change vs cycle 0; in assay [2], 0.438 ± 0.0693 fold-change vs cycle 0.

With CGGACG, the binding signal in assay [1] was 0.164 ± 0.00531 fold-change vs cycle 0; in assay [2], 0.264 ± 0.055 fold-change vs cycle 0.

As to GCGTCA, the binding signal in assay [1] stood at 0.266 ± 0.00412 fold-change vs cycle 0; in assay [2], 0.39 ± 0.0541 fold-change vs cycle 0.

In the case of ACGGCT, the results for the binding signal in assay [1] and in assay [2] were 0.272 ± 0.0156 fold-change vs cycle 0 and 0.399 ± 0.0636 fold-change vs cycle 0, respectively.

ATCGCG: the binding signal in assay [1] was 0.221 ± 0.00468 fold-change vs cycle 0; in assay [2], 0.363 ± 0.0564 fold-change vs cycle 0.

As to CGCAAG, the binding signal in assay [1] was determined as 0.289 ± 0.0102 fold-change vs cycle 0; in assay [2] it was 0.411 ± 0.0549 fold-change vs cycle 0.

AGCACG: the binding signal in assay [1] came to 0.337 ± 0.0173 fold-change vs cycle 0; in assay [2] it was 0.468 ± 0.0696 fold-change vs cycle 0.

In the case of CATCGC, the values for the binding signal in assay [1] and in assay [2] were 0.317 ± 0.0166 fold-change vs cycle 0 and 0.45 ± 0.0668 fold-change vs cycle 0, respectively.

As for CACGCG, the binding signal was determined as 0.116 ± 0.0104 fold-change vs cycle 0 in assay [1] and 0.214 ± 0.0541 fold-change vs cycle 0 in assay [2].

GCGAGA: the binding signal in assay [1] is 0.334 ± 0.0226 fold-change vs cycle 0; in assay [2], 0.472 ± 0.0669 fold-change vs cycle 0.

Take CCAGCA: the results for the binding signal in assay [1] and in assay [2] were 0.359 ± 0.0242 fold-change vs cycle 0 and 0.477 ± 0.0744 fold-change vs cycle 0, respectively.

Take AGCTGC: the binding signal stood at 0.284 ± 0.0104 fold-change vs cycle 0 in assay [1] and 0.414 ± 0.0709 fold-change vs cycle 0 in assay [2].

Take AGCCAC: the figures for the binding signal in assay [1] and in assay [2] were 0.315 ± 0.0294 fold-change vs cycle 0 and 0.473 ± 0.0855 fold-change vs cycle 0, respectively.

As to GGCAGA, the binding signal was 0.306 ± 0.0166 fold-change vs cycle 0 in assay [1] and 0.438 ± 0.0703 fold-change vs cycle 0 in assay [2].

On to CGGGCC, for which the binding signal was determined as 0.0506 ± 0.00629 fold-change vs cycle 0 in assay [1] and 0.15 ± 0.0772 fold-change vs cycle 0 in assay [2].

Take CCTGCG: the binding signal turned out to be 0.145 ± 0.0224 fold-change vs cycle 0 in assay [1] and 0.246 ± 0.0829 fold-change vs cycle 0 in assay [2].

As to CCCACG, the results for the binding signal in assay [1] and in assay [2] were 0.214 ± 0.0117 fold-change vs cycle 0 and 0.319 ± 0.0528 fold-change vs cycle 0, respectively.

As to ACCCGC, the figures for the binding signal in assay [1] and in assay [2] were 0.145 ± 0.00827 fold-change vs cycle 0 and 0.259 ± 0.0632 fold-change vs cycle 0, respectively.

Consider ACGCCG, for which the binding signal in assay [1] is 0.0708 ± 0.0067 fold-change vs cycle 0; in assay [2], 0.183 ± 0.0752 fold-change vs cycle 0.

Consider CCGGAG, for which the binding signal in assay [1] was determined as 0.255 ± 0.0305 fold-change vs cycle 0; in assay [2], 0.352 ± 0.0596 fold-change vs cycle 0.

With CGCAGA, the binding signal in assay [1] was determined as 0.265 ± 0.0309 fold-change vs cycle 0; in assay [2], 0.379 ± 0.0778 fold-change vs cycle 0.

Turning to AAGGCC, the binding signal came out at 0.32 ± 0.0161 fold-change vs cycle 0 in assay [1] and 0.435 ± 0.0818 fold-change vs cycle 0 in assay [2].

With CTGCAC, the binding signal stood at 0.345 ± 0.044 fold-change vs cycle 0 in assay [1] and 0.47 ± 0.0692 fold-change vs cycle 0 in assay [2].

Take GAAGTA: the results for the binding signal in assay [1] and in assay [2] were 1.6 ± 0.0945 fold-change vs cycle 0 and 1.43 ± 0.121 fold-change vs cycle 0, respectively.

CGTGGC: the binding signal in assay [1] stood at 0.125 ± 0.0124 fold-change vs cycle 0; in assay [2], 0.24 ± 0.0653 fold-change vs cycle 0.

Turning to CGGTCC, the results for the binding signal in assay [1] and in assay [2] were 0.209 ± 0.0179 fold-change vs cycle 0 and 0.324 ± 0.081 fold-change vs cycle 0, respectively.

As to GCCCGC, the binding signal in assay [1] is 0.0368 ± 0.00404 fold-change vs cycle 0; in assay [2] it was 0.115 ± 0.0587 fold-change vs cycle 0.

As for CCCCGA, the binding signal in assay [1] stood at 0.246 ± 0.0185 fold-change vs cycle 0; in assay [2], 0.358 ± 0.0831 fold-change vs cycle 0.

With AAGCCC, the binding signal was 0.353 ± 0.015 fold-change vs cycle 0 in assay [1] and 0.475 ± 0.062 fold-change vs cycle 0 in assay [2].

In the case of ACGGCG, the binding signal came out at 0.0768 ± 0.0155 fold-change vs cycle 0 in assay [1] and 0.177 ± 0.0582 fold-change vs cycle 0 in assay [2].
